Measurements as given in PubChem BioAssay (NCATS).
Where “and” joins values, the source holds several entries; their conditions need not be identical. Equal values may be shown once. Inconclusive results are not listed. A call without a number means that no potency is given here. A number with no mark means an inactive call. Calls of active or inactive are those of the source. Calls come from the whole dose curve; as a rule, active = well fitted curve in the direction sought with a large enough effect; inconclusive = small, poorly fitted or top-dose-only effect, or another doubt; inactive = no such curve, though single readings can be large; an effect the other way counts as inactive or inconclusive. Non-standard residues stand in square brackets, D forms with d. Residues, ends and D or L forms follow the SMILES beside them. *: point of attachment. Sta = CC(C)C[C@H](N)[C@@H](O)CC(=O)O; Isovaleryl = CC(C)CC(=O)*

Key:
[1] = target: Cellular tumor antigen p53 (Homo sapiens) (UniProt P04637); assay: Primary qHTS for small molecule compounds that upregulate eGFP-tagged delta133p53alpha (in N-terminal) cells. (AID 2060322); settings: NCI-H358 eGFP-delta133p53alpha fluorescence, 24 h; activation: stronger effect = higher value; note: nearly all actives have a fitted effect of over 75% in size;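 for activation: cells pre-induced with doxycycline then dosed without doxycycline; series mostly up to about 56 µM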
Sequence of Cellular tumor antigen p53 (Homo sapiens) (P04637 whole entry, looked up): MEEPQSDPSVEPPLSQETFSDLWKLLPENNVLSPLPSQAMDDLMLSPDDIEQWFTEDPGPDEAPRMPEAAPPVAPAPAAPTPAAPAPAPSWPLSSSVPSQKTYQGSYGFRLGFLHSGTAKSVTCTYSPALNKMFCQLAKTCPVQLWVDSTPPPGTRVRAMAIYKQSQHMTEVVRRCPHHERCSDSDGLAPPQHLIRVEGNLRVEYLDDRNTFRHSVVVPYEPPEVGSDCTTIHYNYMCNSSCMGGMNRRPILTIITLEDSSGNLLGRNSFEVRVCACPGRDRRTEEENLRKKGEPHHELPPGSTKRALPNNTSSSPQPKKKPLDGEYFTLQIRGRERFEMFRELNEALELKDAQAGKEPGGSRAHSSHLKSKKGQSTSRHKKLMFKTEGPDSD
Procedure, shortened: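 NCI-H358 cells pre-induced 24 h with 10 ng/ml doxycycline for eGFP-delta133p53alpha, plated dox-free and exposed 24 h at 37C to titrated compounds. Fixed, Hoechst-stained; gated GFP peak intensity by laser scanning cytometry, normalized to DMSO (0%) and 57.5 uM 5-azacytidine (100%).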

[2] = BET inhibitor-based combinations targeting novel dependencies in MECOM-rearranged (r) AML: SET-2 cell line (AID 2202231); settings: SET-2 AML cells viability, CellTiter-Glo luminescence, 48 h; viability: stronger effect = lower value, concentration not given here; note: nearly all actives have a fitted effect of over 35% in size
Procedure, shortened: (§1)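 Luminescent ATP readout (CellTiter-Glo) after 48 hr drug exposure gives viability. Curves span 11 concentrations and are normalized to DMSO and empty wells. Activity is reported as area under the curve and its Z-transform within each cell line.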

[3] = BET inhibitor-based combinations targeting novel dependencies in MECOM-rearranged (r) AML: OCI-AML3 cell line (AID 2202232); settings: Potency: OCI-AML3 viability; note: nearly all actives have a fitted effect of over 35% in size
Procedure, shortened: as §1

[4] = BET inhibitor-based combinations targeting novel dependencies in MECOM-rearranged (r) AML: MV-4-11 cell line (AID 2202233); note: nearly all actives have a fitted effect of over 45% in size
Procedure, shortened: (§2)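 Luminescent ATP readout (CellTiter-Glo, 15 min at room temperature) after 48 hr drug exposure gave viability. Dose-response curves, normalized to DMSO and empty-well controls, were summarized as area under the curve and its mean-centred Z-score.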

[5] = BET inhibitor-based combinations targeting novel dependencies in MECOM-rearranged (r) AML: HNT-34 cell line (AID 2202234); note: nearly all actives have a fitted effect of over 35% in size
Procedure, shortened: as §2

[6] = BET inhibitor-based combinations targeting novel dependencies in MECOM-rearranged (r) AML: UCSD-AML1 cell line (AID 2202235); note: nearly all actives have a fitted effect of over 40% in size
Procedure, shortened: as §2

[7] = BET inhibitor-based combinations targeting novel dependencies in MECOM-rearranged (r) AML: AML-191 cell line (AID 2202236; note: nearly all actives have a fitted effect of over 35% in size)
Procedure, shortened: as §1

[8] = BET inhibitor-based combinations targeting novel dependencies in MECOM-rearranged (r) AML: AML-194 cell line (AID 2202237; note: nearly all actives have a fitted effect of over 40% in size)
Procedure, shortened: as §1
Potency is the fitted concentration of half-maximal effect.

SMILES	activation [1]	Potency [2]	Potency [3]	Potency [4]	Potency [5]	Potency [6]	Potency [7]	Potency [8]	viability [2]	Potency [1]
Nc1ncnc2c1nc(Cl)n2[C@@H]1O[C@H](CO)[C@@H](O)[C@@H]1O	-2.08%	11800 nM (active)	13200 nM (active)	5250 nM (active)	2950 nM (active)	5900 nM (active)	3720 nM (active)	2630 nM (active)	–	–
CCCc1cc(C(N)=S)ccn1	-10.9% and -12.4%	–	inactive	inactive	inactive	inactive	inactive	inactive	112%	–
CC(C)(CO)[C@@H](O)C(=O)NCCC(=O)O	-14.4%	–	inactive	inactive	inactive	inactive	inactive	inactive	117%	–
COc1cc(C(=O)NS(=O)(=O)c2ccccc2C)ccc1Cc1cn(C)c2ccc(NC(=O)OC3CCCC3)cc12	105%	–	inactive	inactive	inactive	inactive	inactive	inactive	119%	–
Nc1nc(Cl)nc2c1ncn2[C@H]1C[C@H](O)[C@@H](CO)O1	24.5%	263 nM (active)	83.3 nM (active)	93.4 nM (active)	74.2 nM (active)	29.5 nM (active)	83.3 nM (active)	74.2 nM (active)	–	–
CNC(=O)c1cc(Oc2ccc(NC(=O)Nc3cc(C(C)(C)C)nn3-c3ccc4ncccc4c3)c(F)c2)ccn1	–	18600 nM (active)	23500 nM (active)	46.8 nM (active)	148 nM (active)	16600 nM (active)	20900 nM (active)	20900 nM (active)	–	5.36 µM (active)
CCCc1nc2c(C)cc(-c3nc4ccccc4n3C)cc2n1Cc1ccc(-c2ccccc2C(=O)O)cc1	-6.69% and 11.8%	–	inactive	inactive	inactive	inactive	inactive	inactive	120%	–
CC#CCn1c(N2CCC[C@@H](N)C2)nc2c1c(=O)n(Cc1nc(C)c3ccccc3n1)c(=O)n2C	6.37%	–	inactive	inactive	inactive	inactive	inactive	inactive	113%	–
COc1c2occc2cc2ccc(=O)oc12	-0.837% and 22.7%	–	10500 nM (active)	inactive	inactive	inactive	inactive	inactive	98.3%	–
CS(=O)(=O)OCCCCOS(C)(=O)=O	-9.57%	–	inactive	inactive	inactive	inactive	inactive	inactive	114%	–
Cc1ccc(C(=O)Nc2ccc(CN3CCN(C)CC3)c(C(F)(F)F)c2)cc1C#Cc1cnc2cccnn12	–	7420 nM (active)	1860 nM (active)	26.3 nM (active)	8.3 nM (active)	2630 nM (active)	934 nM (active)	1480 nM (active)	–	7.69 µM (active) and 10.7 µM (active)
CCc1c2c(nc3ccc(OC(=O)N4CCC(N5CCCCC5)CC4)cc13)-c1cc3c(c(=O)n1C2)COC(=O)[C@]3(O)CC	14.2%	372 nM (active)	186 nM (active)	166 nM (active)	105 nM (active)	209 nM (active)	235 nM (active)	332 nM (active)	–	–
CNNCc1ccc(C(=O)NC(C)C)cc1	-0.837%	–	inactive	inactive	inactive	inactive	inactive	inactive	112%	–
N[C@@]1(C(=O)O)CS(=O)(=O)[C@H]2[C@H](C(=O)O)[C@H]21	-21.5%	–	inactive	inactive	inactive	inactive	inactive	inactive	114%	–
Cc1cc2nc3c(=O)[nH]c(=O)nc-3n(CC(O)C(O)C(O)CO)c2cc1C (stereo unspecified)	-37.4%	–	inactive	inactive	inactive	inactive	inactive	inactive	106%	–
CC(C)CC(=O)N[C@H](C(=O)N[C@H](C(=O)N[C@@H](CC(C)C)[C@@H](O)CC(=O)N[C@@H](C)C(=O)N[C@@H](CC(C)C)[C@@H](O)CC(=O)O)C(C)C)C(C)C (Isovaleryl-VV[Sta]A[Sta]-OH)	-1.4%	–	inactive	inactive	inactive	inactive	inactive	inactive	117%	–
CN1CC(=O)NC1=NC(=O)Nc1cccc(Cl)c1	-20.6%	–	inactive	inactive	inactive	inactive	inactive	inactive	111%	–
